According to PubChem BioAssay (EPA / NIEHS):
Records with an inconclusive call do not appear. Where a structure was tested more than once in an assay, its records may differ in their call. Active and inactive are the calls of the source. How the source made its calls, unless noted: active means hit-call score of the fitted dose curve at least 0.9, where 1 is the maximum; inconclusive means response in the unintended direction; inactive means score below 0.9.

Key:
[1] = target: Estrogen receptor (Homo sapiens) (UniProt P03372); assay: OT_ERa_GFPERaERE_0480: Odyssey Thera (OT) 8-hour HeLa Transcription Induction Assay for Estrogen Receptor (AID 2283381; active means hit-call score of the fitted dose curve at least 0.9, where 1 is the maximum; inactive means score below 0.9)
Chain of Estrogen receptor (Homo sapiens) (P03372 whole entry, looked up): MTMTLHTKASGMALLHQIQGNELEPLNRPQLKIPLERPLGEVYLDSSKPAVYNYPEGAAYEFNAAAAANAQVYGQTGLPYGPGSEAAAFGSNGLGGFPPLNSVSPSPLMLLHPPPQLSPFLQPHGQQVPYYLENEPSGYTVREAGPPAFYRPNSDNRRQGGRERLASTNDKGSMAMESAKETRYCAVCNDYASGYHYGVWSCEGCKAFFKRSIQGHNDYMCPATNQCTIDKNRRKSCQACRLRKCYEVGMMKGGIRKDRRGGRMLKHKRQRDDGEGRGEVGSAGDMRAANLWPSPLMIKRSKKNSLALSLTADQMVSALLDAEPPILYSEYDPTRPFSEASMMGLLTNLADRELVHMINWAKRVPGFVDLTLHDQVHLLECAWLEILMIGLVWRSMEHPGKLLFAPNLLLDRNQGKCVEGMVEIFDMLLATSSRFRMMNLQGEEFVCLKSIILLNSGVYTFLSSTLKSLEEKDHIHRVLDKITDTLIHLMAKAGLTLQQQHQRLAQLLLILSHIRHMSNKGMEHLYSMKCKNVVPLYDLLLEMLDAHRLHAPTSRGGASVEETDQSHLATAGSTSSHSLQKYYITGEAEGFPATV
Procedure, shortened: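 Fluorescent reporter signal, imaged by microscopy and scored with image-analysis algorithms, was taken 8 h after chemical dosing of HeLa cells; activity was fitted upward relative to DMSO.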

[2] = target: Estrogen receptor (Homo sapiens) (UniProt P03372); assay: OT_ERa_GFPERaERE_0120: Odyssey Thera (OT) 2-hour HeLa Transcription Induction Assay for Estrogen Receptor (AID 2283382)
Procedure, shortened: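 HeLa, 384-well, 2 h chemical exposure; GFP reporter induction (ERE), fluorescence microscopy; high content image analysis; positive fitting direction vs DMSO.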

[3] = target: Bile acid receptor (Homo sapiens) (UniProt Q96RI1); assay: OT_FXR_FXRSRC1_0480: Odyssey Thera (OT) 8-hour HEK293T Protein-Complementation Assay for Farnesoid X receptor/SRC-1 Co-activator (AID 2283383)
Chain of Bile acid receptor (Homo sapiens) (Q96RI1 whole entry, looked up, the tested form may be a part): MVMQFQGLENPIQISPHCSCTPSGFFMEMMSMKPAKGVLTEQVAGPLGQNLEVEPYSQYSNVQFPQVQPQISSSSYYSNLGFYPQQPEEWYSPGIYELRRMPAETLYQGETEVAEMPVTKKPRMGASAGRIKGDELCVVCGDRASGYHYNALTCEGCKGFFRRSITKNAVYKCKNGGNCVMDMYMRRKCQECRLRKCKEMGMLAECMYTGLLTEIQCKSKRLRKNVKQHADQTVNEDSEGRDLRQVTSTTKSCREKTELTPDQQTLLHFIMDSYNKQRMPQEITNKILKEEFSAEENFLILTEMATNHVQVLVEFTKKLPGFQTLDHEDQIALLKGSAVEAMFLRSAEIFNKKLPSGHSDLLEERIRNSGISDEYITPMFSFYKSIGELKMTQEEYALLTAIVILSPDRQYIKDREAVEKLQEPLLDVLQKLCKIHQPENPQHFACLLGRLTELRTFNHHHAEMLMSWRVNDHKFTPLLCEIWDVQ
Procedure, shortened: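 Human kidney HEK293T cells carried FXR/SRC-1 fragment-complementation constructs. Compounds were added and incubated 8 h. Reporter reassembly upon receptor–co-activator interaction was then quantified by fluorescence, with curves fitted in the positive direction relative to DMSO.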

[4] = target: Bile acid receptor (Homo sapiens) (UniProt Q96RI1); assay: OT_FXR_FXRSRC1_1440: Odyssey Thera (OT) 24-hour HEK293T Protein-Complementation Assay for Farnesoid X receptor/SRC-1 Co-activator (AID 2283384)
Procedure, shortened: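 Compounds are applied to human kidney HEK293T cells expressing bait and prey fused to reporter protein fragments; after 24 h, reconstituted reporter fluorescence is measured. Activity is fitted as signal gain over DMSO.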

[5] = target: Retinoic acid receptor RXR-alpha (Homo sapiens) (UniProt P19793); assay: OT_NURR1_NURR1RXRa_0480: Odyssey Thera (OT) 8-hour HEK293T Protein Complementation Assay for Nurr1/retinoid X receptor (RXR) (AID 2283385)
Chain of Retinoic acid receptor RXR-alpha (Homo sapiens) (P19793 whole entry, looked up, the tested form may be a part): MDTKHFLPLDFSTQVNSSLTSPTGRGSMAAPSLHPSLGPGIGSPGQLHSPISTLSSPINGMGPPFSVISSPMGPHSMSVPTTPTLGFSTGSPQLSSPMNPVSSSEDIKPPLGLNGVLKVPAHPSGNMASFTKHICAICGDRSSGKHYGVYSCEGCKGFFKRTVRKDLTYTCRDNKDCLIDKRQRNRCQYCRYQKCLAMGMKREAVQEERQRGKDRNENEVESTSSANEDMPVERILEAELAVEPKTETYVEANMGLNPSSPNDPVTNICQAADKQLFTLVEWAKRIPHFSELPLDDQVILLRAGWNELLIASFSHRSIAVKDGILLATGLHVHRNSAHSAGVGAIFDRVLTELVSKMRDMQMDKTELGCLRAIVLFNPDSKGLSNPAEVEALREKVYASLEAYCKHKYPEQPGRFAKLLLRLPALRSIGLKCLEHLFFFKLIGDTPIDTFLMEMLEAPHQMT
Procedure, shortened: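 8 h compound exposure, HEK293T; Nurr1/RXRα fragment complementation; fluorescence intensity; positive fitting direction vs DMSO baseline.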

[6] = target: Estrogen receptor beta (Homo sapiens) (UniProt Q92731); assay: OT_ER_ERbERb_1440: Odyssey Thera (OT) 24-hour HEK293T Protein-Complementation Assay for Estrogen Receptor-beta/-beta Homodimer (AID 2283380);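 further: fluorescence gain from ER beta LBD homodimer complementation read by laser scanning cytometry; scored as signal increase over DMSO baseline for both agonists and antagonists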
Chain of Estrogen receptor beta (Homo sapiens) (Q92731 whole entry, looked up, the tested form may be a part): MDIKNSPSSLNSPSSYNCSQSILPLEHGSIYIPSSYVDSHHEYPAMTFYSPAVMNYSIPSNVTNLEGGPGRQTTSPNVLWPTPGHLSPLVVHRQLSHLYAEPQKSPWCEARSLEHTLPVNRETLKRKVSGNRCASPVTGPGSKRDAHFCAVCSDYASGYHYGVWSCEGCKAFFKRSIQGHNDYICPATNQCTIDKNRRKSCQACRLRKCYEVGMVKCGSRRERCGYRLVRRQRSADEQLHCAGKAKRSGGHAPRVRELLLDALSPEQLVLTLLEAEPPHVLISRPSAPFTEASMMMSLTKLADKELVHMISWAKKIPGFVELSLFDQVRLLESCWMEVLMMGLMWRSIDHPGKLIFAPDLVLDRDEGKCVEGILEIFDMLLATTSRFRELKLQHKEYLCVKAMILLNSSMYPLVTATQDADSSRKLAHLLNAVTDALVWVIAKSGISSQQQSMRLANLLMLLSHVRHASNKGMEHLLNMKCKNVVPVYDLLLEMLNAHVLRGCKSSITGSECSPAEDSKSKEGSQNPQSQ
Procedure, shortened: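 HEK293T cells stably expressing human ER-beta LBD (aa 310-547) PCA homodimer pair, dosed 24 h; formaldehyde-fixed, Draq5-stained. Readout: increase in nuclear (agonist) or nuclear plus cytoplasmic (antagonist) fluorescence intensity versus DMSO, gain-of-signal fitting.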

[7] = target: Retinoic acid receptor RXR-alpha (Homo sapiens) (UniProt P19793); assay: OT_NURR1_NURR1RXRa_1440: Odyssey Thera (OT) 24-hour HEK293T Protein Complementation Assay for Nurr1/retinoid X receptor (RXR) (AID 2283386)
Procedure, shortened: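 Interaction of Nurr1 with RXRα brings fused reporter fragments together in human HEK293T cells, restoring a functional reporter. Fluorescence intensity is measured 24 h after chemical treatment, and values are analysed in the positive direction against DMSO.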

[8] = target: Peroxisome proliferator-activated receptor gamma (Homo sapiens) (UniProt P37231); assay: OT_PPARg_PPARgSRC1_0480: Odyssey Thera (OT) 8-hour Protein-Complementation Assay for Peroxisome Proliferator-activated Receptor Gamma / SRC-1 Co-activator (AID 2283387);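 further: nuclear to cytoplasmic split Venus YFP fluorescence ratio reporting PPARg SRC-1 interaction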
Chain of Peroxisome proliferator-activated receptor gamma (Homo sapiens) (P37231 whole entry, looked up, the tested form may be a part): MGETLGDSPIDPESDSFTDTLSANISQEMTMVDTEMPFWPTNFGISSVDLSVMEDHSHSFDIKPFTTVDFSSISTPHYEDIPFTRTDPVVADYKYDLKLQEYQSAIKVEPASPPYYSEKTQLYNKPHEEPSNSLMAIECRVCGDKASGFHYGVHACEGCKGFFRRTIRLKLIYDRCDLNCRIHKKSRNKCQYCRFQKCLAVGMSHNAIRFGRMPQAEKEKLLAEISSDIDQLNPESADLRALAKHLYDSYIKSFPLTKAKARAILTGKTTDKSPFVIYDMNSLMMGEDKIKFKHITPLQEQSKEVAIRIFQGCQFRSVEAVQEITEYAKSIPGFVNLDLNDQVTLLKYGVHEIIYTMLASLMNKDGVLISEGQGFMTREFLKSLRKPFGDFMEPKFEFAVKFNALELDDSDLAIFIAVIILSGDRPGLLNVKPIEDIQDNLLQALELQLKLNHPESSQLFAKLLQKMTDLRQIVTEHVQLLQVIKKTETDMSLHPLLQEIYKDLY
Procedure, shortened: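 Protein-fragment complementation of split Venus YFP reports PPARg/SRC-1 interaction in HEK293T (transfected 48 h before treatment), exposed 8 h. Readout: N/C fluorescence ratio at 488 nm from imaging, Draq5 for segmentation, positive fit relative to DMSO.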

[9] = read-out: Tumor necrosis factor receptor superfamily member 6 (Homo sapiens) (UniProt P25445); assay: LTEA_HepaRG_FAS: Life Technologies and Expression Analysis (LTEA) Assay for Fas cell surface death receptor (FAS) using HepaRG (AID 2283447; active means hit-call score of the fitted dose curve at least 0.9, where 1 is the maximum; inactive means score below 0.9); conditions: mRNA level, 48 h; actives raise or lower the signal
Procedure, shortened: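 Differentiated human HepaRG cells, pre-cultured 48 h, were exposed in duplicate for 48 h to 8-point half-log concentrations (top 100 uM, 0.5% DMSO) in serum-free induction medium; FAS mRNA measured by qRT-PCR, normalized to ACTB/GAPDH/POLR2A, bidirectional fit versus DMSO.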

[10] = read-out: Fatty acid synthase (Homo sapiens) (UniProt P49327); assay: LTEA_HepaRG_FASN: Life Technologies and Expression Analysis (LTEA) Assay for Fatty Acid Synthase (FASN) using HepaRG (AID 2283448; active means hit-call score of the fitted dose curve at least 0.9, where 1 is the maximum; inactive means score below 0.9); conditions: mRNA level, 48 h; actives raise or lower the signal
Procedure, shortened: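 FASN expression changes, up or down relative to 0.5% DMSO, were measured by qRT-PCR in human HepaRG cells after 48 h treatment with chemicals at eight concentrations (half-log steps from 100 uM).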

[11] = target: Peroxisome proliferator-activated receptor gamma (Homo sapiens) (UniProt P37231); assay: OT_PPARg_PPARgSRC1_1440: Odyssey Thera (OT) 24-hour Protein-Complementation Assay for Peroxisome Proliferator-activated Receptor Gamma/ SRC-1 Co-activator (AID 2283388);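 further: nuclear to cytoplasmic ratio of reconstituted Venus YFP fluorescence in fixed imaged cells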
Procedure, shortened: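 Cells carrying the PPARg/SRC-1 fragment-complementation reporter receive compound for 24 hours, are fixed and counterstained with Draq5, then imaged. Increased nuclear relative to cytoplasmic YFP fluorescence above DMSO baseline indicates binding activity.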

Measured: AC50

Chain of Fatty acid synthase (Homo sapiens) (P49327 whole entry, looked up): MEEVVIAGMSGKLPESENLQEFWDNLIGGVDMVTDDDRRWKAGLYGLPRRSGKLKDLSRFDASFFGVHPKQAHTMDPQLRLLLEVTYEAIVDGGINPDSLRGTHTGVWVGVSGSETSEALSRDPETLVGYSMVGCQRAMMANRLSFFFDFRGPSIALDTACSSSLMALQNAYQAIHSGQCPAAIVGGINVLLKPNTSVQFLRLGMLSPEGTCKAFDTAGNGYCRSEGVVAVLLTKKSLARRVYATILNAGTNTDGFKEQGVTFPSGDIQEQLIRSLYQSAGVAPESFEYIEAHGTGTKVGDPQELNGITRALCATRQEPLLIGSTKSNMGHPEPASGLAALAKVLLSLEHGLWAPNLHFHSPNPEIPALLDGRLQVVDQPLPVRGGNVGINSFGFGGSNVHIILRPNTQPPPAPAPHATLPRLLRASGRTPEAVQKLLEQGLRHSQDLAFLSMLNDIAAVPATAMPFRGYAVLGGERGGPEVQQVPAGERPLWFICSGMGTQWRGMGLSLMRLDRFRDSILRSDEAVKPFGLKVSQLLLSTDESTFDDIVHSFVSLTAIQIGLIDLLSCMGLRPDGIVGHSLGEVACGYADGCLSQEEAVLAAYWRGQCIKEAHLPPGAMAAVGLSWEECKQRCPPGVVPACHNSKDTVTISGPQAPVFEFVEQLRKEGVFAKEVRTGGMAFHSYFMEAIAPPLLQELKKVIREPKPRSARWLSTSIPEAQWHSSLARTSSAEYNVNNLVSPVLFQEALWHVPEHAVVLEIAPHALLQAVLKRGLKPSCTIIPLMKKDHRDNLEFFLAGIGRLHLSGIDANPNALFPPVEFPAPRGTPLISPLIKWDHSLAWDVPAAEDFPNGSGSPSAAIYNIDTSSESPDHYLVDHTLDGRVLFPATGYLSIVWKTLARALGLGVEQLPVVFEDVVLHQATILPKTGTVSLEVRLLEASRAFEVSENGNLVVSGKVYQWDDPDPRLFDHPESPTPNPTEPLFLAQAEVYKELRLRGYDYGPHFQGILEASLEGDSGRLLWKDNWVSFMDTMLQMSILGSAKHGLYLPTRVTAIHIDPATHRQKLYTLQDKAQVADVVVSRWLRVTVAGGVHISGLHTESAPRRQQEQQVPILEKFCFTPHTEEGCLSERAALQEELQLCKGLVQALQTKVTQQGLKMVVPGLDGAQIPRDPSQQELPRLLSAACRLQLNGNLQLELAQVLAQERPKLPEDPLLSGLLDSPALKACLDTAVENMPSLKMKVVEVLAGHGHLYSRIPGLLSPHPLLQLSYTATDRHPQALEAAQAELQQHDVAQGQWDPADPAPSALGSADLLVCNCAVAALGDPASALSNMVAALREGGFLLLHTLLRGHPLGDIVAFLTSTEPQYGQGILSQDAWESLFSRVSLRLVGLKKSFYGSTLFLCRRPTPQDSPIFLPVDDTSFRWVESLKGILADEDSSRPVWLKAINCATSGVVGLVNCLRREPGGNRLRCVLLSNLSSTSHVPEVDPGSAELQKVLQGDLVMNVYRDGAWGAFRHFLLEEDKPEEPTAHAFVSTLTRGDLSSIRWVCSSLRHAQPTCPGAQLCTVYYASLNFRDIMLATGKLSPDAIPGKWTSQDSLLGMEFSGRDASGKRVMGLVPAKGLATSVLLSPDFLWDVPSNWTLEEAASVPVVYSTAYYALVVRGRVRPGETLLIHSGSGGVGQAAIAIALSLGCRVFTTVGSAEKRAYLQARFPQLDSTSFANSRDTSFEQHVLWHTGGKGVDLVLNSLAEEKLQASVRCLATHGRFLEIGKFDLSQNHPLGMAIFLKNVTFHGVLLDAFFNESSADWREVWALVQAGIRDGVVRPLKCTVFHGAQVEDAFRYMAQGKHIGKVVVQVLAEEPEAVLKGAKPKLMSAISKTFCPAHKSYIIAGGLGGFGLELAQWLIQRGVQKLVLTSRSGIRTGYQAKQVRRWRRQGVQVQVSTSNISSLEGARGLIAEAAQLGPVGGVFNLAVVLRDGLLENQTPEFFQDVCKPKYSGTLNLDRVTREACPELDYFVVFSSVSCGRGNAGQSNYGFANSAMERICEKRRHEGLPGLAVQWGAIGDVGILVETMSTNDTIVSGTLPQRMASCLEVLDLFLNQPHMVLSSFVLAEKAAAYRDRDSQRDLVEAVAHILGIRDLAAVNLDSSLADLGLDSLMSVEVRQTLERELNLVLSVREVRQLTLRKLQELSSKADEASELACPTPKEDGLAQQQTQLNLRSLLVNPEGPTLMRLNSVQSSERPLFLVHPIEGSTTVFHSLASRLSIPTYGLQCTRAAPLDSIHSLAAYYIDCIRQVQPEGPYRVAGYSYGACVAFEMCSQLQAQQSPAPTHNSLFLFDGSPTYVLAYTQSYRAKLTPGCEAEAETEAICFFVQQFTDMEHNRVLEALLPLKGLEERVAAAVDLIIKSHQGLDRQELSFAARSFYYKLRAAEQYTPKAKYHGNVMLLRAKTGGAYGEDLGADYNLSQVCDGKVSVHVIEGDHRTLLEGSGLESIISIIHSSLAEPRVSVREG

CCC[CH2][Sn]([Cl])([Cl])[Cl]
inactive: [1] | [2] | [3] | [4] | [5]

CC(C#N)CCC#N (configuration not stated)
inactive: [6] | [1] | [2] | [7] | [8]

O=C(O)C(F)(F)C(F)(F)C(F)(F)C(F)(F)C(F)(F)C(F)(F)C(F)(F)C(F)(F)C(F)(F)C(F)(F)F
not listed: [1] | [2] | [11]
inactive: all other assays above

BrCCBr
inactive: [6] | [1] | [2] | [5] | [7] | [8]

CC(C)C1CCC(Cc2ccc(Cl)cc2)C1(O)Cn1cncn1 (configuration not stated)
active: [2] 90.2 µM | [4] 11.2 µM
inactive: [6] | [1] | [8]

Oc1cccc2cccnc12
inactive: [6] | [3] | [8] | [9] | [10]

O=c1[nH]c(=O)[nH]c(=O)[nH]1
inactive: [6] | [7] | [8] | [11] | [9] | [10]

COC(=O)c1sccc1S(=O)(=O)NC(=O)Nc1nc(C)nc(OC)n1
inactive: [6] | [1] | [2] | [7] | [8] | [11]

CC(=O)[O][Hg][c]1ccccc1
active: [1] 4.11 µM | [2] 12 µM | [4] 0.2 µM | [7] 0.266 µM | [10] 2.25 µM
inactive: [6] | [8] | [11]

C=CCc1ccc(OC)cc1
inactive: [6] | [5] | [7] | [8] | [11]

Cc1ccccc1C(=O)Nc1cccc(OC(C)C)c1
inactive: [6] | [1] | [2] | [5] | [8] | [11]

CCCCCCCCc1ccc(O)cc1
inactive: [5] | [7] | [8] | [11] | [10]
active: [6] 12.3 µM | [7] 57.4 µM

O=C1C(Cl)=C(Cl)C(=O)c2ccccc21
active: [5] 11.4 µM | [8] 11.8 µM | [11] 11.8 µM
inactive: [6] | [1] | [2]

O=C(O)C(F)(F)C(F)(F)C(F)(F)C(F)(F)C(F)(F)C(F)(F)F
not listed: [1] | [2]
inactive: all other assays above
